# Laboratory results: publication PMC7819943, “Rice protein-binding microarrays: a tool to detect cis-acting elements near promoter regions in rice”
# The full ranking holds about 35,000 sequences; the median of “fluorescence intensity (a.u.)” is about 10,000, and the highest 2% start at about 52,000. The sample as a whole holds a higher share of the highest values than the screen did.
# Target: T1, OsWOX13 (Oryza sativa, UniProt Q5QMM3 1-267)
# T1 sequence: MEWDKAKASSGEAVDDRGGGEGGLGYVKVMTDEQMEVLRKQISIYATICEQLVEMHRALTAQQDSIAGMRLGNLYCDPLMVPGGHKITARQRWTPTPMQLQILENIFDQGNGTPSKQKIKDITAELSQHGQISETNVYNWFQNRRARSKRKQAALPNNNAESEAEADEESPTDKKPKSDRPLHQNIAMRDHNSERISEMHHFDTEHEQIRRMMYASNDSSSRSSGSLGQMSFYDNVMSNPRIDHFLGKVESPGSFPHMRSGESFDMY
# Test: protein-binding microarray (RPBM); PBS, 2% BSA, 51.3 ng/ul salmon testes DNA, 50 uM zinc acetate, 200 nM TF, 25 C, 1 h; high values mean tight binding
# Settings: protein: recombinant; tags: N-terminal polyhistidine and DsRed monomer fusion (pET32a); label: CyDye5-dUTP incorporated in the synthesized complementary strand; 3' TTTTT single-stranded linker to array surface; dsDNA, one strand shown
# Outline: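 Binding signal here means per-feature fluorescence intensity in arbitrary units. The values were read on an Axon 4000B scanner after a custom Agilent array, double-stranded by primer extension with Cy5-dUTP, was incubated with 200 nM protein at 25 °C for 1 h in PBS with 2% BSA, salmon testes DNA and 50 µM zinc acetate, then washed. The proteins were transcription factors with an N-terminal polyhistidine tag and DsRed, expressed in E. coli BL21-CodonPlus and purified on Ni–NTA.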
row,Sequence,binding signal
1,ACGCCATGATTGACAATGTGATGCTACAGTAAACATTTGCCGGAGTCACCTAGTGCAG,53900 fluorescence intensity (a.u.)
2,GTTGAATGTTTTGTATGATTTGAACCTGAAAACTGCATGACGGAGTCACCTAGTGCAG,7380 fluorescence intensity (a.u.)
3,TATAATTGACATGCAATTATAATAACGTGGGTTAAATATACGGAGTCACCTAGTGCAG,33800 fluorescence intensity (a.u.)
4,ATAAATAAACTTATTTTGAGATAATGGTGTAATAGTGTAGCGGAGTCACCTAGTGCAG,5300 fluorescence intensity (a.u.)
5,GTGATTGATATCGATTCTGATTGATGCCTTTGCCTGGTACCGGAGTCACCTAGTGCAG,57000 fluorescence intensity (a.u.)
6,TTAATCACTGGTAATTATAGATTTATAGGTGATTAATCACCGGAGTCACCTAGTGCAG,17900 fluorescence intensity (a.u.)
7,ATCTAATCTTGAATTAAACTCACTATCAATTCCCACCATCCGGAGTCACCTAGTGCAG,4380 fluorescence intensity (a.u.)
8,AGATAATTGTGAAATAATTATATTGCGATTTGATAAAGTACGGAGTCACCTAGTGCAG,14700 fluorescence intensity (a.u.)
9,AGCCCCTAAGCCAATCAATTAGCAGGCATCTTTACTCCTACGGAGTCACCTAGTGCAG,18500 fluorescence intensity (a.u.)
10,TCTTAATTTCTATCAATAATTTAATTTAGCATATAATAACCGGAGTCACCTAGTGCAG,31300 fluorescence intensity (a.u.)
11,GATTAATTAGACTTAATAAATTTGTCTCACGGTTTACGGACGGAGTCACCTAGTGCAG,40500 fluorescence intensity (a.u.)
12,TATCTGATGAGAGCAGATTGCCACACATCACAGCATGCAGCGGAGTCACCTAGTGCAG,10300 fluorescence intensity (a.u.)
13,CCGCGATTACAATTAGCGCCGGATTAACCCTGCAATTAGCCGGAGTCACCTAGTGCAG,20500 fluorescence intensity (a.u.)
14,CTAATTTTATGGTTAATGGACACGATTTAATCTAGACTCTCGGAGTCACCTAGTGCAG,13800 fluorescence intensity (a.u.)
15,TAACTAATTATGTACTAACAAATTAGCTAGTCTACCATGCCGGAGTCACCTAGTGCAG,56600 fluorescence intensity (a.u.)
16,CGCCGTAACAATCAGAACCAATCATGCTCTATGTGTAGTTCGGAGTCACCTAGTGCAG,30300 fluorescence intensity (a.u.)
17,AATAATTAAATTTGATATAATAAATTAATATGTGATATGTCGGAGTCACCTAGTGCAG,35700 fluorescence intensity (a.u.)
18,TTATTACAATTTAATTATATTTTAATTATTCTAAAAGCTTCGGAGTCACCTAGTGCAG,20200 fluorescence intensity (a.u.)
19,CTAATTAGTTTTGGTTAGTACTTATAATTTTGTCCTAATGCGGAGTCACCTAGTGCAG,15700 fluorescence intensity (a.u.)
20,CTCAATAATTAAGTTCTTGATTAACATTGATATTACTTTCCGGAGTCACCTAGTGCAG,24600 fluorescence intensity (a.u.)
21,TCTGATTGCAATCATTCTTGAATTCTGATACATATTGGATCGGAGTCACCTAGTGCAG,60300 fluorescence intensity (a.u.)
22,CCTTGATGATTGAACCAGTCAGCCCCAACATCTCTATAAACGGAGTCACCTAGTGCAG,25800 fluorescence intensity (a.u.)
23,ATTGGCTAGATTGGAAGCAAGAGAAGCTGCAGCGAAGGCACGGAGTCACCTAGTGCAG,7860 fluorescence intensity (a.u.)
24,GTTTATTTATAATTATATTATATTAATATTGTTTGAAAATCGGAGTCACCTAGTGCAG,8200 fluorescence intensity (a.u.)
25,CCATCTGCTGATAGATTTTCTATTGCCAAATCTTACACCTCGGAGTCACCTAGTGCAG,5710 fluorescence intensity (a.u.)
26,GGGTGATATAAATTAGGAGGTGATAATAATTATTTCTTGGCGGAGTCACCTAGTGCAG,26700 fluorescence intensity (a.u.)
27,ACAAAACCAACTAATTAGGCAGGCAGCCATTTACCTCCATCGGAGTCACCTAGTGCAG,5480 fluorescence intensity (a.u.)

row,Sequence,binding signal
1,GTAATTGATTTTCTGGCGCGATTAAGAGCTTGGTATATAGCGGAGTCACCTAGTGCAG,59200 fluorescence intensity (a.u.)
2,AAGGAGAATTTTCTTGATTGAAATTATACATCATATTCATCGGAGTCACCTAGTGCAG,29500 fluorescence intensity (a.u.)
3,TCGTTCTTCATGGTTGGGGCTGATTAGGTTGATGAGATAGCGGAGTCACCTAGTGCAG,3850 fluorescence intensity (a.u.)
4,GCAAATGTAGGTAAGATTGAGATTGACTTTATGTGGGTCCCGGAGTCACCTAGTGCAG,12500 fluorescence intensity (a.u.)
5,AATAATTTGCCAATACCAACATTTTACTATAAATACTTATCGGAGTCACCTAGTGCAG,5410 fluorescence intensity (a.u.)
6,AATTTGAAATTTCAAACTTAATTTTAACATTGATTTTGAGCGGAGTCACCTAGTGCAG,6660 fluorescence intensity (a.u.)
7,CTCCGGTTTAATTTTAATTGATGTTTTGGACAATGGCACGCGGAGTCACCTAGTGCAG,44900 fluorescence intensity (a.u.)
8,CTCCAATTCATCTATAATCAATCTAATAGCCAATTCATACCGGAGTCACCTAGTGCAG,5900 fluorescence intensity (a.u.)
9,ATTGACAAGATAGATTGTTGCCCAATTTTCGAAGATGCTCCGGAGTCACCTAGTGCAG,42000 fluorescence intensity (a.u.)
10,ATAGATAGATTTCTCCATAAGTAATTACATTGTAGGTAGGCGGAGTCACCTAGTGCAG,28500 fluorescence intensity (a.u.)
11,TAACCTTAATTAATTGATTAAATTACAAATATTCTAGCCCCGGAGTCACCTAGTGCAG,44000 fluorescence intensity (a.u.)
12,TTTTGATTGCACCTTGCTTCTCGTATACACCCTCACCTATCGGAGTCACCTAGTGCAG,22200 fluorescence intensity (a.u.)
13,GGTTCCACTATCAATCTTAGACAGTATAAACAGGTCAACACGGAGTCACCTAGTGCAG,5380 fluorescence intensity (a.u.)
14,AATCAATTATAACCATTTTCTATTTAATTACCTCACGCACCGGAGTCACCTAGTGCAG,25700 fluorescence intensity (a.u.)
15,CTGATTTAAATTGAAAGCAACCGTCTTTTGATTTGTGTAGCGGAGTCACCTAGTGCAG,57100 fluorescence intensity (a.u.)
16,CAAATTTAAATTTGAATTATATCCGATTTAAATTTGAATTCGGAGTCACCTAGTGCAG,21800 fluorescence intensity (a.u.)
17,TAATATTTAATTTCTATCAACATCTGACTACTTAATATTGCGGAGTCACCTAGTGCAG,7790 fluorescence intensity (a.u.)
18,CAGATGATTAGTAATGTTAATTATGAATAAACTTGCACGCCGGAGTCACCTAGTGCAG,51800 fluorescence intensity (a.u.)
19,AAATAACTGGTGGATATTTGTACGCTGCCCCTGAGGAACTCGGAGTCACCTAGTGCAG,3900 fluorescence intensity (a.u.)
20,ATAATTGATAATGAAGACCAAGGAAATGCTTCTTTGGTCCCGGAGTCACCTAGTGCAG,54300 fluorescence intensity (a.u.)
21,TGAATATGTCCCAAATTAATTGTCACAATGGAGTACTAATCGGAGTCACCTAGTGCAG,3200 fluorescence intensity (a.u.)
22,TGGGATAATTAACTCGTAATGATCCCCAAATGCGTGCGTACGGAGTCACCTAGTGCAG,28300 fluorescence intensity (a.u.)
23,GCAAATTAACTTAATTAATAAGTTGAGCAGCCTGTAGGCCCGGAGTCACCTAGTGCAG,58200 fluorescence intensity (a.u.)
24,TTGATTTGAAAGGTACTACCTCTGTTTCAGGTTAGAAAGTCGGAGTCACCTAGTGCAG,3380 fluorescence intensity (a.u.)
25,GATCAATTAATATGGAATTTAAAAGTTCAATTAATATGGACGGAGTCACCTAGTGCAG,8910 fluorescence intensity (a.u.)
26,CATTCTAATTAGCAATGGTCACCACGAATGATTAATGTAGCGGAGTCACCTAGTGCAG,28200 fluorescence intensity (a.u.)
27,CACAGAATCCTTAATTAATTATATACATATATTGATCATGCGGAGTCACCTAGTGCAG,16200 fluorescence intensity (a.u.)
